Experiment [1] is described as follows: APR_HepG2_CellCycleArrest_24hr: Apredica 24-hour HepG2 Assay for Cell Cycle Arrest (AID 2282905).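 Note: cell cycle arrest scored as ratio of 2N to 4N nuclear DNA content.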 The conditions noted are these: imaging, actives raise or lower the signal. The essentials: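 HepG2 cells were exposed to compounds at 0.39–200 uM (ten concentrations, duplicate) in 0.5% v/v DMSO for 24 hr. After formaldehyde fixation and Triton permeabilization, Hoechst 33342-stained nuclei were imaged at 20x; DNA content was quantified, with bidirectional fitting against DMSO.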

The nature of experiment [2]: APR_HepG2_StressKinase_1hr: Apredica 1-hour HepG2 Assay for Stress Kinase (AID 2282906). To be noted: HepG2 stress kinase (phospho-c-Jun) imaging, actives raise or lower the signal. The essentials:
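HepG2 cells dosed 0.39-200 uM (0.5% DMSO) for 1 h, then formaldehyde-fixed. Stress kinase read by phospho-c-Jun immunofluorescence using high-content imaging; bidirectional fit vs DMSO.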

A short description of experiment [3]: APR_HepG2_NuclearSize_24hr: Apredica 24-hour HepG2 Assay for Nuclear Size (AID 2282907). The conditions noted are these: high-content imaging, actives raise or lower the signal. The essentials:
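HepG2 human liver cells were exposed for 24 hr to compounds at 0.39–200 uM (ten concentrations, duplicate) in 0.5% v/v DMSO. They were then formaldehyde-fixed, Triton-permeabilized and Hoechst 33342-stained, and nuclear diameter was imaged at 20x. Bidirectional fits were made against DMSO.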

Experiment [4] in a line: APR_HepG2_CellLoss_24hr: Apredica 24-hour HepG2 Assay for Cell Loss (AID 2282908).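 For AC50: fit in both directions so a hit may be cell loss or gain.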 To be noted: high-content imaging. The essentials:
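Compounds were tested at 0.39–200 uM in duplicate with 0.5% v/v DMSO final. Cells were then fixed in 3.7% formaldehyde, Hoechst 33342 nuclei were imaged at 20x by HCS, and cell number was fitted bidirectionally against DMSO.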

The nature of experiment [5]: APR_HepG2_MicrotubuleCSK_24hr: Apredica 24-hour HepG2 Assay for Microtubule CSK Stabilty (AID 2282909). The conditions noted are these: HepG2 microtubule cytoskeleton imaging, actives raise or lower the signal. An outline of the steps:
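HepG2 cells exposed 24 h to compounds at 0.39–200 uM (duplicate, 0.5% v/v DMSO final), then fixed, permeabilized and immunostained for alpha-tubulin with Hoechst 33342. Cytoskeleton imaged at 20x; bidirectional fit versus DMSO baseline.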

Experiment [6] can be described thus: APR_HepG2_MitoticArrest_24hr: Apredica 24-hour HepG2 Assay for Mitotic Arrest (AID 2282910). The conditions noted are these: high-content imaging, actives raise or lower the signal. An outline of the steps: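 HepG2 human liver cells were exposed to compounds at 0.39–200 uM (10 concentrations, duplicate) in 0.5% v/v DMSO for 24 hr, then fixed and immunostained for phospho-histone H3 with Hoechst 33342. Mitotic arrest came from HCS fluorescent imaging, fitted bidirectionally against DMSO.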

Experiment [7] in a line: APR_HepG2_MitoMass_24hr: Apredica 24-hour HepG2 Assay for Mitochondrial Mass (AID 2282912). The conditions noted are these: high-content imaging, actives raise or lower the signal. The essentials:
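Human HepG2 liver cells were exposed for 24 hr to compounds at 0.39–200 uM (duplicates, 0.5% v/v DMSO final). They were stained live with 250 nM MitoTracker Red CMXRos for 30 min, fixed in 3.7% formaldehyde, and imaged by HCS fluorescence; signals were fitted bidirectionally against DMSO.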

Experiment [8] in a line: APR_HepG2_p53Act_24hr: Apredica 24-hour HepG2 Assay for p53 Activation (AID 2282913).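 Note: p53 protein immunofluorescence averaged per cell in HepG2 with Hoechst nuclei.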 To be noted: high-content imaging, actives raise or lower the signal. An outline of the steps:
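HepG2 cells exposed 24 hr to compounds at 0.39–200 uM (10 concentrations, duplicate), final DMSO 0.5% v/v. After formaldehyde fixation and Triton permeabilization, p53 was immunolabeled (sheep anti-p53, Cy5 secondary) with Hoechst 33342 nuclear counterstain, then imaged by high-content fluorescence microscopy.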

Experiment [9] is described as follows: APR_HepG2_CellCycleArrest_72hr: Apredica 72-hour HepG2 Assay for Cell Cycle Arrest (AID 2282914). To be noted: high-content imaging, actives raise or lower the signal. The essentials: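 HepG2 cells were exposed to compounds at 0.39–200 uM (0.5% v/v DMSO final, duplicates) for 72 hr, fixed in 3.7% formaldehyde, permeabilized and stained with Hoechst 33342. Nuclear DNA content was quantified by high-content imaging; gain or loss of signal was fitted bidirectionally against DMSO.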

The structures appear in SMILES notation. Calls of active or inactive are those of the source. Rule for the calls: active = hit-call score of the fitted dose curve at least 0.9, where 1 is the maximum; inactive = score below 0.9.

What is called AC50 is the concentration at which the activity in the assay is half-maximal.

With `CS(=O)(=O)c1ccc(C(=O)C2C(=O)CCCC2=O)c([N+](=O)[O-])c1`, the outcome in [1], in experiment [2], in [3], in [4], in experiment [5] and in experiment [6] was inactive. Besides, the compound was called inactive in [7], in experiment [8] and in experiment [9].
On to `N#Cc1c(Cl)cccc1Cl`, for which the result in experiment [1], in experiment [2], in [3], in experiment [4], in experiment [5] and in experiment [6] was inactive. Also, the compound was classed as inactive in [7], in [8] and in [9].
With `COc1ccc(-c2ccccc2)cc1NNC(=O)OC(C)C`, the compound was classed as inactive in [1], in experiment [2], in [3], in experiment [4], in experiment [5] and in experiment [6]. Further, the outcome in [7] and in [8] was inactive.
Regarding `CCOc1cc(C(C)(C)C)ccc1C1COC(c2c(F)cccc2F)=N1` (stereo not given), the outcome in [1], in [2], in experiment [3], in [4], in [5] and in [6] was inactive. Besides, the compound was classed as inactive in [7] and in experiment [9].
For the compound `O=C1C2CC=CCC2C(=O)N1SC(Cl)(Cl)Cl` (stereo not given), the half-maximal activity concentration (AC50) was 33.4 µM (active) in experiment [1]; 87.6 µM (active) in experiment [2]; 59.3 µM (active) in experiment [3]; 54.6 µM (active) in experiment [4]; 24.1 µM (active) in [5]; 30.1 µM (active) in [6]. Besides, in experiment [8], the AC50 was 28.5 µM (active). The result in experiment [7] and in experiment [9] was inactive.
Consider `CCOP(=O)(OCC)Oc1nc(Cl)c(Cl)cc1Cl`, for which the outcome in experiment [1], in [2], in experiment [3], in [4], in experiment [5] and in [6] was inactive. For the same compound, the outcome in [7] and in experiment [8] was inactive.
Regarding `CC1(C)C(C=C(Cl)Cl)C1C(=O)OC(C#N)c1cccc(Oc2ccccc2)c1` (stereo not given), in experiment [1], the concentration at half-maximal activity (AC50) is 35.1 µM (active). Also, the compound was called inactive in [2], in experiment [3], in [4], in [5], in experiment [6] and in [7]. Moreover, the outcome in [8] was inactive.
Regarding `C=C(C)CN(CC)c1c([N+](=O)[O-])cc(C(F)(F)F)cc1[N+](=O)[O-]`, the compound was classed as inactive in [1], in experiment [2], in [3], in experiment [4], in [5] and in experiment [6]. The compound was classed as inactive in experiment [7] and in experiment [8].
Consider `CCN(CC)c1nc(C)cc(OP(=S)(OC)OC)n1`, for which the result in experiment [1], in experiment [2], in experiment [3], in [4], in experiment [5] and in experiment [6] was inactive. Besides, the outcome in experiment [7], in experiment [8] and in experiment [9] was inactive.
Regarding `Cc1cc(C)nc(Nc2ccccc2)n1`, the AC50 in experiment [1] is 43.7 µM (active); in [9], 61.8 µM (active). Also, the compound was classed as inactive in [2], in [3], in experiment [4], in [5], in experiment [6] and in [7]. Moreover, in experiment [8], the outcome was inactive.
`O=C(Nc1ccccc1-c1ccc(Cl)cc1)c1cccnc1Cl`: the result in experiment [1], in [2], in [3], in experiment [4], in experiment [5] and in experiment [6] was inactive. In addition, the compound was classed as inactive in experiment [7] and in [8].
Take `CC(C)Nc1nc(Cl)nc(NC(C)C)n1`: the outcome in experiment [1], in experiment [2], in experiment [3], in experiment [4], in experiment [5] and in experiment [6] was inactive. Further, the compound was called inactive in [7] and in experiment [8].
`CCSC(=O)N1CCCCCC1`: the compound was classed as inactive in experiment [1], in experiment [2], in experiment [3], in experiment [4], in [5] and in experiment [6]. The compound was called inactive in [7], in experiment [8] and in experiment [9].
Regarding `Cc1ccc(N=CN(C)C=Nc2ccc(C)cc2C)c(C)c1`, the outcome in experiment [1], in experiment [3], in experiment [5], in experiment [6], in [7] and in [8] was inactive. The concentration at half-maximal activity (AC50) is 75.4 µM (active) in experiment [2] and 117 µM (active) in experiment [4].
Take `CCCN(CC)CC1COC2(CCC(C(C)(C)C)CC2)O1` (stereo not given): the result in experiment [1], in experiment [2], in [3], in experiment [4], in experiment [6] and in experiment [7] was inactive. Moreover, the compound was classed as inactive in experiment [8]. In addition, the AC50 in experiment [5] is 100 µM (active).
With `N#Cc1c[nH]cc1-c1cccc2c1OC(F)(F)O2`, the half-maximal activity concentration (AC50) in experiment [1] was 26.9 µM (active); in [4], 22.4 µM (active); in experiment [9], 39.8 µM (active). Moreover, the outcome in [2], in experiment [3], in experiment [5], in [6], in experiment [7] and in experiment [8] was inactive.
Turning to `CC(C)N1C(=O)N(c2ccccc2)CSC1=NC(C)(C)C`, the half-maximal activity concentration (AC50) in experiment [1] is 97.8 µM (active); in experiment [4], 115 µM (active); in experiment [5] it was 76.6 µM (active); in experiment [6], 114 µM (active). In addition, the compound was classed as inactive in [2], in [3], in [7], in experiment [8] and in experiment [9].
For the compound `O=c1n(Cl)c(=O)n(Cl)c(=O)n1Cl`, the outcome in [1], in experiment [2], in [3], in [4], in experiment [5] and in experiment [6] was inactive. The result in experiment [7] and in experiment [8] was inactive.
With `COP(=O)(OC)O/C(C)=C/C(=O)N(C)C`, the compound was classed as inactive in [1], in experiment [2], in experiment [3], in experiment [4], in experiment [5] and in experiment [6]. Moreover, the result in [7] and in [8] was inactive.
